Measurements reported in PubChem BioAssay AID1527 (The Scripps Research Institute Molecular Screening Center, 2009).
Hit rate of the full screen: of about 290,000 compounds, about 2,600 (0.9%) were called active. This is one part of a sample in which actives are shown more often than they occur.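 Rule for the calls: active = inhibition above the mean of all tested compounds plus 3 SD, cutoff set per screening run (cut at about 7.5% in these data); inactive = the rest.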

What follows are compounds tested on VIM-2 metallo-beta-lactamase (Pseudomonas aeruginosa) (assay: VIM-2 metallo-beta-lactamase inhibitors, primary screen, biochemical, epi-absorbance readout, Pseudomonas aeruginosa enzyme (AID 1527;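 note: red hydrolysis product quenches plate fluorescence so inhibitors raise well fluorescence; 0% = enzyme with DMSO and 100% = DMSO without enzyme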)). Details: purified VIM-2, nitrocefin hydrolysis, epi-absorbance fluorescence; at 5.6 µM; stronger effect = higher value.

| Structure (SMILES) | inhibition |
| --- | --- |
| Cc1cc(-c2ccc(/C=N/n3cnnc3)o2)c([N+](=O)[O-])cc1C | 41.5% (active) |
| COc1cccc(NC(=O)c2cc(S(=O)(=O)N3CCc4ccccc43)cn2C)c1 | -2.53% (inactive) |
| CN1CCN(c2ccc(NC(=O)COc3ccc(Cl)cc3Cl)cc2)CC1 | 11.7% (active) |
| Cc1cc(C)c2c(n1)nn1c(N3CCOCC3)cc(C)nc21 | 16.1% (active) |
| Cc1nc2sc(C(=O)c3ccccc3)c(N)c2c2c1CCCC2 | 2.15% (inactive) |
| Cc1nnc(SCC(=O)NCc2cccs2)[nH]c1=O | -0.38% (inactive) |
| CN1CCN(c2ccc(NC(=O)c3ccccc3)cc2)CC1 | 5.59% (inactive) |
| Cc1ccc2cc(/C=N/NC(=O)[C@@H]3CCCN3)c(Cl)nc2c1 | 10.3% (active) |
| COCCCC1CCN(C(=O)C2CCC(=O)N(C3CCCCCC3)C2)CC1 (stereo unspecified) | -3.17% (inactive) |
| Cc1cc(Nc2ccc(N3CCOCC3)cc2)c2cccc(C)c2n1 | 2.18% (inactive) |
| Cc1ccc(N/N=C2\COC(C)(C)CC2=O)cc1 | -2.64% (inactive) |
| O=C(Nc1ccc2c(c1)OCCO2)c1cnccn1 | -1.18% (inactive) |
| COCCCNC(=S)N(CCN(C)C)Cc1cc2cc3c(cc2[nH]c1=O)OCCO3 | 1.43% (inactive) |
| CC(C)n1c(COc2ccccc2)nc2ccccc21 | -2.15% (inactive) |
| O=C(NCCCN1CCOCC1)c1ccccc1NS(=O)(=O)c1ccc(F)cc1 | -1.71% (inactive) |
| CCn1cc(C(=O)NCCO)c(=O)c2cc(F)c(N3CCN(C)CC3)cc21 | 1.17% (inactive) |
| Cc1c(OC(C)C(=O)NCC2CCC(C(=O)O)CC2)ccc2c1oc(=O)c1ccccc12 (stereo unspecified) | 10.8% (active) |
| O=c1[nH]c2c(c(=O)n1Cc1ccccc1)CCC2 | -3.01% (inactive) |
| Cc1c(OC(C)C(=O)N[C@@H](Cc2ccccc2)C(=O)O)ccc2c3c(c(=O)oc12)CCCC3 (stereo partly specified) | 6.52% (inactive) |
| Cc1nc2ccccc2c2oc(C(=O)NCCCN3CCC(C)CC3)cc12 | 16.2% (active) |
| Cc1cc([N+](=O)[O-])c(-c2ccc(/C=N/n3cnnc3)o2)cc1Cl | 40.1% (active) |
| O=c1[nH]c(-c2ccccc2)c(-c2ccccc2)[nH]1 | 13.9% (active) |
| Cc1ccc(SCC(=O)c2cc(C)c(OC(=S)N(C)C)c(C)c2)cc1 | -4.92% (inactive) |

| Structure (SMILES) | inhibition |
| --- | --- |
| Cc1cc(C)c2c(n1)nn1c(N3CCN(c4cccc(Cl)c4)CC3)cc(C)nc21 | -6.43% (inactive) |
| Cc1ccc(Cl)cc1-c1ccc(/C=N/n2cnnc2)o1 | 27.4% (active) |
| Cc1cc(NC(C)C)n2c(nc3ccccc32)c1C#N | 6.91% (inactive) |
| CCCc1ccc(OCC(=O)NNC(=S)NC(=O)c2ccco2)cc1 | -2.04% (inactive) |
| Cn1c(=O)cc(OCCCC(=O)N2CCN(Cc3ccc4c(c3)OCO4)CC2)c2ccccc21 | 9.27% (active) |
| C/C(=N\NS(=O)(=O)c1ccc(Br)cc1)c1cccs1 | -5.12% (inactive) |
| COc1ccccc1NC(=O)CCN1CCN(c2ccc(Cl)cc2)CC1 | 0.08% (inactive) |
| CCCCN(C)CCCNC(=O)c1cc(-c2cccs2)nc2ccccc12 | -1.4% (inactive) |
| O=C(O)CC/C(=C\c1cc2c(cc1Br)OCO2)c1nc2ccccc2s1 | 7.92% (active) |
| COc1cccc(NC(=O)C(=O)c2cn(CC(=O)N3CCOCC3)c3ccccc23)c1 | 1.81% (inactive) |
| O=C(NCC(=O)N1CCN(c2ncc(C(F)(F)F)cc2Cl)CC1)c1ccc(Br)o1 | 0.82% (inactive) |
| C/C(=N\NC(=O)C1(C)CC1(Br)Br)c1ccc(C)cc1C (stereo unspecified) | -0.97% (inactive) |
| Cc1[nH][nH]c(=O)c1N=Nc1ccccc1 | -4.7% (inactive) |
| CCC1CCCCN1CCCNC(=O)C1CCC(Cn2c(=O)[nH]c3ccccc3c2=O)CC1 (stereo unspecified) | -4.77% (inactive) |
| Cc1nc(N=C(N)N)nc2c(C)cccc12 | 8.56% (active) |
| CC(C)c1cc(NCc2ccccn2)n2c(nc3ccccc32)c1C#N | 3.25% (inactive) |
| c1ccc(Nc2nc(N3CCOCC3)c3ccccc3n2)cc1 | -0.89% (inactive) |
| COc1ccccc1C(=O)Nc1ccnn1C1CCN(C(=O)C(C)(C)C)CC1 | -0.24% (inactive) |
| O=C1Nc2ccccc2/C1=C/c1ccnc2ccccc12 | 8.11% (active) |
| COc1ccc(CNC(=O)c2cc(C(=O)C3CC3)c[nH]2)cc1 | -2.31% (inactive) |
| COc1cc(NS(=O)(=O)c2ccc(NC(=O)c3ccc([N+](=O)[O-])cc3)cc2)ncn1 | -1.86% (inactive) |
| COc1ccc(C(C(=O)NC2CCCCC2)N(C(=O)c2snc(C(N)=O)c2N)c2ccccc2OC)cc1 (stereo unspecified) | -3.87% (inactive) |
| COc1ccccc1CCNS(=O)(=O)c1cc2c3c(c1)C(C)C(=O)N3CCC2 (stereo unspecified) | 1.4% (inactive) |

| Structure (SMILES) | inhibition |
| --- | --- |
| CCOC(=O)C1=C(O)/C(=C/c2ccc(OCC(=O)Nc3ccc(C)cc3)cc2)N=C1C | -1.99% (inactive) |
| CCn1c(SCC(=O)Nc2ccc3c(c2)OCCO3)nnc1C(C)C | -1.97% (inactive) |
| COc1ccc(Nc2cc(C)nc(-n3nc(C)cc3C)n2)cc1 | 12.7% (active) |
| c1ccc(-c2cc(-c3ccccc3)[nH]n2)cc1 | -2.1% (inactive) |
| Cc1ccc(Nc2c3c(nc4ccccc24)CCC3)cc1 | 5.26% (inactive) |
| CC(=O)c1ccc(Cc2ncc(C(F)(F)F)cc2Cl)s1 | -0.62% (inactive) |
| Cc1cc(Cl)ccc1OCCCC(=O)NCc1ccncc1 | -1.05% (inactive) |
| CN(Cc1ccccn1)Cc1nc(-c2ccc(Cl)cc2)no1 | -2.91% (inactive) |
| O=C(NCCCc1ccccc1)C(=O)NCC1OCCN1S(=O)(=O)c1ccccc1 (stereo unspecified) | -2.36% (inactive) |
| CC(=O)c1ccc(-c2ccc(Cn3c(C)nc4cc(N)c(C)nc43)cc2)cc1 | 21.7% (active) |
| COC(=O)N/N=C/c1ccc(-c2ccc(Cl)c(Cl)c2)o1 | -1.8% (inactive) |
| CCOC(=O)N1CCC(N2Cc3cccc(C(=O)Nc4ccc(S(=O)(=O)N(CC)CC)cc4)c3C2=O)CC1 | 1.9% (inactive) |
| CCc1nc(Nc2ccc3nccnc3c2)c2oc3ccccc3c2n1 | 6.61% (inactive) |
| OCCN1CCN(c2nnc(-c3ccccc3)c3ccccc23)CC1 | 1.21% (inactive) |
| COCCNC(=O)c1ccc(-n2c(SCc3cccnc3)nc3ccccc3c2=O)cc1 | -1.16% (inactive) |
| O=C1N=C(N2CCc3ccccc3C2)S/C1=C\c1ccc(O)cc1 | 0.39% (inactive) |
| C=CCn1c(SCc2ccc(C(=O)NCCO)cc2)nc2ccccc2c1=O | 9.03% (active) |
| N#Cc1c2c(c(-c3ccccc3)[nH]c1=O)CCCC2 | -0.97% (inactive) |
| Cc1nc(N)nc(SCc2ccc([N+](=O)[O-])cc2)c1N | -0.52% (inactive) |
| CN(C)c1ccc(CNC2C3CC4CC(C3)CC2C4)cc1 (stereo unspecified) | -1.88% (inactive) |
| Cc1cc(=O)oc2c(C)c(OCC(=O)NCCN3CCOCC3)ccc12 | 5.03% (inactive) |
| C[C@@H](Nc1nc(-c2ccccc2)nc2c1oc1ccccc12)C(=O)O | -1.13% (inactive) |
| O=C(/C=C/c1ccc2c(c1)OCCO2)c1ccc(O)cc1 | 0.15% (inactive) |

| Structure (SMILES) | inhibition |
| --- | --- |
| COc1ccc(S(=O)(=O)NCC(=O)NCc2cc(=O)n(C)c(=O)n2C)cc1F | -1.12% (inactive) |
| O=c1c2ccccc2oc2nc(C3CCCCC3)n(Cc3ccco3)c(=O)c12 | -2.32% (inactive) |
| CN(C)CCSc1nc(N)c2c3c(sc2n1)COC(C)(C)C3 | 10.3% (active) |
| CC(=O)Nc1ccc(-c2nc3ccccc3o2)cc1 | -1.18% (inactive) |
| Cc1cccc(OCC(=O)NCCCNC(=O)c2ccccn2)c1 | -2.83% (inactive) |
| CCc1cc(C(N)=O)c(NC(=O)c2ccc(OC)cc2)s1 | -2.73% (inactive) |
| Nc1nc(SCc2cccc(Br)c2)n[nH]1 | -2.53% (inactive) |
| COc1cccc(C(=O)OCc2cc(=O)oc3c(C)c(C)ccc23)c1OC | 8.21% (active) |
| CN1CCC(OC(=O)COc2ccc(Cl)cc2Cl)CC1 | 4.57% (inactive) |
| CCOCCCNc1nc(-c2ccccc2)nc2ccccc12 | 1.44% (inactive) |
| O=C(Cc1cccs1)Nc1nnc(SCc2ccc(F)cc2)s1 | 0.7% (inactive) |
| CC(Nc1nc(N2CCN(CCO)CC2)nc2ccccc12)c1ccccc1 (stereo unspecified) | -0.41% (inactive) |
| Cc1ccc(CNC(=O)c2ccc(CS(=O)Cc3cccc(Cl)c3)o2)cc1 (stereo unspecified) | -2.03% (inactive) |
| COc1ccc(-c2nn(C)c(=O)c3ccccc23)cc1NC(=O)COc1ccccc1 | 3.19% (inactive) |
| O=C(CCc1ccccc1)NNC(=O)COc1ccc(Cl)cc1 | -4.89% (inactive) |
| O=C(NCCOc1ccccc1F)Nc1ccc(Br)cc1 | -1.38% (inactive) |
| CCOCCn1c(-c2ccccc2)nc2ccccc21 | -2.42% (inactive) |
| Cc1cccc(OCC(=O)NCC(=O)N/N=C/c2ccc(N(C)C)cc2)c1 | 0.77% (inactive) |
| Cc1cc2c(cc1C)[n+](C)cn2CC(O)COCC1CC=CCC1 (stereo unspecified) | -3.17% (inactive) |
| Cc1nn(-c2cc(Cl)ccc2N)c(=O)c2ccccc12 | -2.2% (inactive) |
| O=C1/C(=C/c2ccc3c(c2)OCO3)Oc2cc(OCC(=O)N3CC(O)C[C@H]3C(=O)O)ccc21 (stereo partly specified) | -0.7% (inactive) |
| Cc1cc(C)c2nc(-c3ccco3)cc(C(=O)O)c2c1 | -2.98% (inactive) |
